Screening data deposited in PubChem BioAssay by several laboratories.
MEKK2 mut-MEK5: signal of MEK5 binding to mutant human MEKK2 PB1 domain; bead flow cytometry, Alexa488-MEK5 binding to MEKK2 mutant; percent response, % at 10 µM; actives 0.35% (n = 290,000); in the data active = percent response above about 24%, passing the limit was not always enough
CHT PAM: human CHT allosteric activation; actives 0.49% (n = 310,000); B-score at 10 µM; CHT-expressing cells, membrane potential dye, choline EC20; active compounds read high; LV-AA mutant CHT in HEK293 cells; Q9GZV3;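 active = initial fluorescence not abnormally high and integrated response B-score, plate-corrected, over 3 SD above library mean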
Target sequence (Q9GZV3 whole entry, looked up): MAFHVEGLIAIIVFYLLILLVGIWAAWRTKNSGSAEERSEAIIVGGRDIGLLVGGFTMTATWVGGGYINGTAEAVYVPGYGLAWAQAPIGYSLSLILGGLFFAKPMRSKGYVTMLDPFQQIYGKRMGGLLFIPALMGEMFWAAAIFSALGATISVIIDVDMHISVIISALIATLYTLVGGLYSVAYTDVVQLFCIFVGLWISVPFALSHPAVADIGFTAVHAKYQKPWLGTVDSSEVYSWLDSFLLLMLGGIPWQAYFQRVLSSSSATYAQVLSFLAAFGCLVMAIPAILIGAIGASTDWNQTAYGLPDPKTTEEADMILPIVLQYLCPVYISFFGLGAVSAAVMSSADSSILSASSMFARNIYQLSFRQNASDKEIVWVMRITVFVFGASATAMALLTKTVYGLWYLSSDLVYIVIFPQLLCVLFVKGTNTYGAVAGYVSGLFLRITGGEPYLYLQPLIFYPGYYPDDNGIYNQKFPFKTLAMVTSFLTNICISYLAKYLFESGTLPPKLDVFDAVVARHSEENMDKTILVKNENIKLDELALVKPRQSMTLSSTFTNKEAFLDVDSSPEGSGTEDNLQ
SUMO Mot1 rescue: inhibitors of SUMOylation pathway: yeast Mot1-301 growth rescue | AID 2716 | S. cerevisiae Mot1-301 growth rescue, ATP luminescence, 38.5C; percent above DMSO median, 100 means doubled | actives 1% (n = 320,000) | growth rescue, % at 18.8 µM;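 active = every valid replicate shows activation above 250% relative to neutral control wells; inactive = the rest, any valid replicate at or below 250%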;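 note: OY570 slx delta 5 strain wells were the positive control but not used for scaling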
MEKK2wt PB1 HTS: raises or lowers MEK5 binding to wildtype human MEKK2 PB1 domain; Q9Y2U5; bead flow cytometry, Alexa488-MEK5 binding to MEKK2 WT; actives lie on both sides; binding response (% of control), % at 10 µM; actives 1.1% (n = 290,000); AID 1531; in the data active = binding response below about 67% or above about 130%
MEKK3 PB1 HTS: modulators (inhibitors or enhancers) of MEK5 binding to human MEKK3 PB1 domain; bead-based flow cytometry, Alexa488-MEK5 binding to MEKK3; actives lie on both sides; 0 = blocked by unlabeled MEK5, 100 = vehicle; binding response (% of control), % at 10 µM; actives 1.4% (n = 290,000); AID 1529;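 active = binding response more than 3 SD above or below the average of its plate-row segment, actives on both sides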;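 note: Alexa488 bead fluorescence after subtracting the streptavidin-only scavenger bead signal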
CHT block: inhibits the human high affinity choline transporter; Q9GZV3; CHT-expressing cells, membrane potential dye, choline response; active compounds read low; B-score at 10 µM; actives 0.86% (n = 310,000); AID 488975;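 active = B-score over 3 SD under the library average, and starting fluorescence ratio not unusually high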;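 note: choline stimulus applied at its EC90 after an EC20 pre-addition; B-score computed on integrated fluorescence ratio after choline addition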
MEKK2wt confirm: raises or lowers MEK5 binding to wildtype human MEKK2, retest; bead flow cytometry, Alexa488-MEK5 binding to MEKK2 WT; actives lie on both sides; shares compounds with MEKK3 PB1 HTS; actives 2.4% (n = 5,900); binding response (% of control), % at 10 µM; AID 1892; in the data active = binding response below about 16% or above about 210%; inactive = in between
MEKK2mut confirm: signal of MEK5 binding to mutant human MEKK2, retest. shares compounds with MEKK3 PB1 HTS. bead flow cytometry, Alexa488-MEK5 binding to MEKK2 mutant. percent response, % at 10 µM. actives 2% (n = 5,900); in the data active = percent response mostly above about 71%, no sharp cut-off; inactive = mostly below about 38%;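 note: higher means compound restores mutant binding toward wildtype level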
MEKK3-MEK5 inh: MEKK3-MEK5 PB1 inhibition, single concentration confirmation. binding response (% of control), % at 10 µM. AID 1894. actives 1.8% (n = 5,900). bead flow cytometry, Alexa488-MEK5 binding to MEKK3; active compounds read low. shares compounds with MEKK3 PB1 HTS;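 active = binding response below 72% of control, or above a set upper limit, though filed actives all read lower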;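 note: 100% = DMSO only wells and 0% = binding blocked by excess unlabeled MEK5; lower values mean stronger disruption of MEK5 binding to MEKK3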
Mot1 SUMO dose: SUMO pathway inhibitors in yeast Mot1-301 growth. S. cerevisiae Mot1-301 galactose growth, ATP luminescence, 24 h; -100 = growth of slx-deleted rescue strain. shares compounds with SUMO Mot1 rescue. growth activity, percent, % at 42 µM. 2,300 tested, under 10 active;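 active = Signal drops as the depositor expects, and the fitted half-maximal dose is no more than ten times the top valid tested dose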;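 note: more negative values mean stronger growth rescue toward the control strain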
CHT activ conf: confirmation of human choline transporter (CHT) activators; actives 91% (n = 2,500); CHT-expressing cells, membrane potential dye fluorescence (FDSS); % of choline EC20–EC90 response window; HEK293 expressing CHT LV-AA mutant; choline added at its EC20; activation, % at 10 µM; AID 504833; shares compounds with CHT PAM;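 active = primary screen active, with duplicate mean activation above negative control mean plus 3 SD, cut at about 11% in these data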
HEK293 MP dye: activity in parental HEK293 cells lacking CHT; membrane potential dye fluorescence (FDSS); measured after EC20 choline addition; shares compounds with CHT PAM; ratio readout change at 10 µM, hits read low; actives 62% (n = 2,500);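 active = duplicate-averaged ratio beyond 3 SD from buffer wells, up or down, though filed actives are nearly all decreases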
* hit, by the source's call; i = inactive; · = no result shown; + = active, no number; ! = a repeat was not active; [ ] = remark or other dose. An excerpt weighted towards active compounds, which were near 4.1% of everything screened.

SMILES	MEKK2 mut-MEK5	CHT PAM	SUMO Mot1 rescue	MEKK2wt PB1 HTS	MEKK3 PB1 HTS	CHT block	MEKK2wt confirm	MEKK2mut confirm	MEKK3-MEK5 inh	CHT activ conf	HEK293 MP dye	others
C[C@@]12C(=O)Nc3ccc(F)cc3C(=O)N1[C@H]1c3ccccc3OC[C@@H]1[C@@H]2c1ccccc1	·	·	+	·	·	·	·	·	·	·	·	Mot1 SUMO dose=-0.2
COc1ccc(CN2CC[C@@H](N3CCOCC3)[C@H](O)C2)cc1F	2.0	i	-6.9	104.0	104.0	i	·	·	·	·	·
O=C(CCC1CCCCC1)NCCN1C2=NC[C@@H](Cc3ccccc3)N2C[C@H]1Cc1ccc(O)cc1	33.0	13.4*	-10.0	149.0*	113.0	i	109.0	2.0	100.0	37.1*	i
COCCn1nnnc1C(C(C)C)N1CCSCC1 (stereo not drawn)	2.0	i	-0.7	98.0	93.0	i	·	·	·	·	·
CCCCCCn1c(CN2CCC(C)CC2)nc2c1c(=O)n(C)c(=O)n2C	0.0	i	174.3	95.0	95.0	i	·	·	·	·	·
O=C(CCC1CCCCC1)NCCN1C2=NC[C@H](Cc3ccccc3)N2C[C@H]1Cc1ccc(O)cc1	37.0	6.8*	-11.3	163.0*	106.0	i	172.0	89.0*	99.0	40.2*	i
COc1ccc(C(=O)C(C)OC(=O)c2nc3nccc(C)n3n2)cc1 (stereo not drawn)	·	·	108.3	·	·	·	·	·	·	·	·
Cc1cc(C)c2cc3c(ccn3C3OC[C@H](O)[C@H](O)[C@H]3O)cc2n1 (stereo partly drawn)	12.0	i	11.5	6.0*[inhibitor]	102.0	i	109.0	12.0	104.0	62.0*	-45.9*
CCN1/C(=C/c2ccc3cccc(C)c3[n+]2CC)Sc2ccccc21	-27.0	i	-6.5	40.0*[inhibitor]	73.0	i	62.0	-21.0	95.0	11.8*	i
COc1ccc(CNC(=O)CN2CCN(c3ccc(F)cc3)CC2)cc1	2.0	i	16.6	103.0	99.0	i	·	·	·	·	·
CCOc1ccc(C2(C)CC(=O)N(C)C2=O)cc1 (stereo not drawn)	8.0	i	-3.1	113.0	105.0	i	·	·	·	·	·
CCCCCCCCCCOC(=O)Cn1c(COc2ccc(OC)cc2)[n+](C)c2ccccc21	80.0*	13.4*	562.6*!	256.0*	120.0	i	266.0*	79.0*	108.0	27.8*	-42.1*	Mot1 SUMO dose=-2.0
COc1ccc(C(=O)N(CCc2ccccc2)Cc2ccccc2)c(OC)n1	0.0	10.5*	657.7*	102.0	102.0	i	·	·	·	14.3*	i	Mot1 SUMO dose=-0.2
CCC(C)(C)n1nnnc1C(c1cccnc1)N1CCN(c2cccc(C(F)(F)F)c2)CC1 (stereo not drawn)	7.0	i	99.6	120.0	123.0*	i	101.0	-2.0	102.0	11.9*	i
Cc1ccc(N(C)C(=O)C2CCCN2S(=O)(=O)c2ccc3c(c2)n(C)c(=O)c(=O)n3C)cc1 (stereo not drawn)	-17.0	6.54*	55.4	71.0	57.0*[inhibitor]	i	101.0	4.0	103.0	24.1*	-44.3*
O=C(CCNS(=O)(=O)c1ccccc1)OCC(=O)c1ccc(Br)cc1	·	i	45.9	·	·	i	·	·	·	·	·
CN(C)CCCN(C(=O)c1ccco1)c1nc2c(F)cccc2s1	68.0*	i	-14.2	101.0	62.0*[inhibitor]	i	107.0	7.0	102.0	45.1*	-58.2*
Cc1nc2ccc(Nc3ccncc3)cc2s1	2.0	i	34.9	104.0	94.0	i	·	·	·	·	·
CCc1nnc(N2C(=N)SCC2=O)s1	6.0	i	-5.1	100.0	107.0	i	·	·	·	·	·
O=C(CN1CCc2ccccc2C1)Nc1ccccc1C(F)(F)F	2.0	i	2.3	104.0	106.0	i	·	·	·	·	·
Cc1sc2ncnc(N3CCC(C(=O)N(C)CC(=O)Nc4ccc(Cl)c(C(F)(F)F)c4)CC3)c2c1C	·	i	·	·	·	i	·	·	·	·	·
Cc1ccccc1NC(=O)COC(=O)C1C2CC3OC(=O)C1C3C2 (stereo not drawn)	-1.0	i	473.9*	103.0	107.0	i	·	·	·	·	·	Mot1 SUMO dose=0.5
Cc1ccccc1OCc1n(CC(=O)OC2CC(C)CCC2C(C)C)c2ccccc2[n+]1C (stereo not drawn)	-3.0	i	9.0	159.0*	104.0	i	175.0	39.0	109.0	13.7*	i
CCn1c(/C=N/Nc2ccc(C(=O)O)cc2)nc2ccccc21	0.0	6.32*	27.8	107.0	133.0*	i	99.0	-2.0	98.0	44.1*	-35.2*
CCN1c2ccccc2-c2nc3ccccc3n2C1c1cccs1 (stereo not drawn)	-5.0	7.4*	103.4	0.0*[inhibitor]	0.0*[inhibitor]	i	104.0	0.0	105.0	44.7*	i
SMILES	MEKK2 mut-MEK5	CHT PAM	SUMO Mot1 rescue	MEKK2wt PB1 HTS	MEKK3 PB1 HTS	CHT block	MEKK2wt confirm	MEKK2mut confirm	MEKK3-MEK5 inh	CHT activ conf	HEK293 MP dye	others
Cc1ccccc1OCC(O)CNC1CCC(NCC(O)COc2ccccc2C)CC1 (stereo not drawn)	76.0*	i	90.8	219.0*	111.0	i	207.0*	70.0*	111.0	21.3*	i
CCOc1ccc(CC(=NCCc2ccccc2)C2=C(O)CC(C)(C)CC2=O)cc1OCC	1.0	i	81.5	112.0	146.0*	i	77.0	-13.0	79.0	·	·
Cc1ccc(N(CC(=O)NCc2ccco2)C(=O)CCC(=O)Nc2nccs2)c(C)c1	0.0	i	-7.8	100.0	98.0	i	·	·	·	·	·
CCCCCCCCCCOC(=O)Cn1c(COc2ccccc2C)[n+](C)c2ccccc21	141.0*	13.8*	-62.8	293.0*	115.0	i	254.0*	150.0*	111.0	5.4	-45.9*
Cc1c(NC(=S)NC(=O)c2sc3ccccc3c2Cl)cccc1C(=O)O	1.0	i	-12.1	101.0	107.0	i	·	·	·	·	·
Cn1c(=S)oc2ccccc21	2.0	i	4.5	100.0	99.0	i	·	·	·	·	·
